This is part of a sample that, as a whole, favours compounds with a hit. Of some 83,000 tested, about 20% had one in any assay.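 Single-dose data. Exposure time 48 hours. Values below 10 considered active.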 A number with no mark means an inactive call. Calls of active or inactive are those of the source.
Tests used:
Assay in all cases: NCI-60 one-dose screen, 48 h (100 = growth as untreated, 0 = no growth, -100 = all killed)
Details in all cases: 10 µM
HOP-92 NSCLC = test system: HOP-92 NSCLC
786-0 renal = test system: 786-0 renal
SN12C renal = test system: SN12C renal
UO-31 renal = test system: UO-31 renal
TK-10 renal = test system: TK-10 renal
ACHN renal = test system: ACHN renal
A498 renal = test system: A498 renal
CCRF-CEM leukemia = test system: CCRF-CEM leukemia
RPMI-8226 leukemia = test system: RPMI-8226 leukemia
OVCAR-8 ovarian = test system: OVCAR-8 ovarian
OVCAR-4 ovarian = test system: OVCAR-4 ovarian
SK-OV-3 ovarian = test system: SK-OV-3 ovarian
IGROV1 ovarian = test system: IGROV1 ovarian
NCI/ADR-RES ovarian = test system: NCI/ADR-RES ovarian
BT-549 breast = test system: BT-549 breast
MDA-MB-435 melanoma = test system: MDA-MB-435 melanoma
MCF7 breast = test system: MCF7 breast
HCT-116 colon = test system: HCT-116 colon
HCC-2998 colon = test system: HCC-2998 colon
KM12 colon = test system: KM12 colon

SMILES | growth (HOP-92 NSCLC) | growth (786-0 renal) | growth (SN12C renal) | growth (UO-31 renal) | growth (TK-10 renal) | growth (ACHN renal) | growth (A498 renal) | growth (CCRF-CEM leukemia) | growth (RPMI-8226 leukemia) | growth (OVCAR-8 ovarian) | growth (OVCAR-4 ovarian) | growth (SK-OV-3 ovarian) | growth (IGROV1 ovarian) | growth (NCI/ADR-RES ovarian) | growth (BT-549 breast) | growth (MDA-MB-435 melanoma) | growth (MCF7 breast) | growth (HCT-116 colon) | growth (HCC-2998 colon) | growth (KM12 colon)
CC1=C2C(=C[C@@](C)(COP(=O)(Oc3ccccc3)Oc3ccccc3)[C@@H]2O)C(=O)[C@@](C)(O)C12CC2 | -44.8% (active) | -16.1% (active) | -76.3% (active) | -68.6% (active) | -22.2% (active) | -56.8% (active) | -39.4% (active) | 12.5% | 9.34% (active) | -68.5% (active) | -72.9% (active) | -79.5% (active) | -75.8% (active) | -75.5% (active) | -2.47% (active) | -77.1% (active) | 4.25% (active) | 0.872% (active) | -85.5% (active) | -29.3% (active)
CC[C@]12C=CCN3CC[C@@]4(c5ccc(OC)cc5N(C)[C@H]4[C@@](O)(C(=O)OC)[C@@H]1OC(=O)CCC[P+](c1ccc(F)cc1)(c1ccc(F)cc1)c1ccc(F)cc1)[C@@H]32 | -6.2% (active) | 80.9% | 16.6% | 81.5% | 63.9% | 101% | 101% | 20% | 24.4% | 28% | 48.6% | 54.7% | -15% (active) | 104% | -9.4% (active) | 6.69% (active) | 7.7% (active) | 32.2% | 22.4% | 21.3%
C[C@H]1[C@H](OC(=O)CCC(=O)N(CCCc2cn(-c3ccc(CN4CCOCC4)cc3)nn2)CCNc2ccnc3cc(Cl)ccc23)O[C@@H]2OC3(C)CC[C@H]4[C@H](C)CC[C@@H]1[C@@]24OO3 | -9.61% (active) | -65% (active) | 23.2% | 13.1% | 48.8% | 23.1% | 93.6% | 8.19% (active) | 3.71% (active) | 19.4% | 45.9% | 74.2% | 38% | 26.1% | 5.43% (active) | 18.4% | 11.2% | -8.13% (active) | 40.1% | 24.7%

From PubChem BioAssay (NCI)
